# Source: PubChem BioAssay
# Activity calls are given as the source filed them. Unless noted, no rule for the calls is given here.
# How the values were obtained:
# [1] = anti-His antibody binders, primary screen, artefact control for SMM control protein annotation, biochemical, small-molecule microarray, 635 nm fluorescence (AID 1128); conditions: anti-His Alexa647 antibody binding, higher = more signal;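 also: score merges feature fluorescence with signal-to-noise for each printed compound spot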
# [2] = test system: Human papillomavirus type 1a E7 protein (residues 1-88); test: HPV1a E7 small-molecule binders, primary screen, biochemical, small-molecule microarray, residues 1-88, 635 nm (AID 1129); conditions: small-molecule microarray binding, fluorescence 635 nm; higher = more signal
# [3] = target: Focal adhesion kinase 1 (Homo sapiens) (UniProt Q05397); test: small-molecule microarray binders of FAK, primary screen, biochemical, 635/667 nm fluorescence, BSA, DTT (AID 1130); conditions: PTK2 binding, 635 nm fluorescence, higher = more signal;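 also: composite of spot emission at 667 nm and signal to noise over triplicate slides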
# Focal adhesion kinase 1 (Homo sapiens), sequence (Q05397 whole entry, looked up): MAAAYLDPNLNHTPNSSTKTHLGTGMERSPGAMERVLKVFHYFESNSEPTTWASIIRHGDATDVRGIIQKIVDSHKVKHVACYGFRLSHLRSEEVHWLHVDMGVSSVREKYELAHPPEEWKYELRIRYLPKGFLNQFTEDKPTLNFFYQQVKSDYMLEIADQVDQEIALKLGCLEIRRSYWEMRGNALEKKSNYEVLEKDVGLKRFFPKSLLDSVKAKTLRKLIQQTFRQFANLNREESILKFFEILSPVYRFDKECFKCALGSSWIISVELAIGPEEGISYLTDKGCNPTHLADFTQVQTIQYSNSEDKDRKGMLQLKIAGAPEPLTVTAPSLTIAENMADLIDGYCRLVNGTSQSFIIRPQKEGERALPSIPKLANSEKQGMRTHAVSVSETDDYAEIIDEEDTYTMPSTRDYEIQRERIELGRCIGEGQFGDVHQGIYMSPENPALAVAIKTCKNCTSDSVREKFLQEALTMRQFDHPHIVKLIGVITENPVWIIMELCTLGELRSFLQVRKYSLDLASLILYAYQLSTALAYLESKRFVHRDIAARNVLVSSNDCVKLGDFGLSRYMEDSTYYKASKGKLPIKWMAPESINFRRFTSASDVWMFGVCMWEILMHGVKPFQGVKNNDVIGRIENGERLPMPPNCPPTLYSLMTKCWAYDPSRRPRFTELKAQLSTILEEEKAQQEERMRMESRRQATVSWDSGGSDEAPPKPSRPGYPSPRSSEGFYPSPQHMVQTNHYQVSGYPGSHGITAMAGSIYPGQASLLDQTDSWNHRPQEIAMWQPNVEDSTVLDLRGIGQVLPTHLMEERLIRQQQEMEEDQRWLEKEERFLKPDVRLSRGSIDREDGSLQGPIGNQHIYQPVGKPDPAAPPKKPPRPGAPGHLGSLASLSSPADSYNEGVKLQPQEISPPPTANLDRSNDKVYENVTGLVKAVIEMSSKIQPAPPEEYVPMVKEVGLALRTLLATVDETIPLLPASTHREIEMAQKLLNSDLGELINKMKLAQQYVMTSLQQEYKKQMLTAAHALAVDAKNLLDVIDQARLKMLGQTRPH
# [4] = test system: Fibrinogen (Alexa647-labelled); test: fibrinogen binders on compound microarrays, profiling panel, artefact control for SMM control-protein annotation, biochemical, small-molecule microarray, 635/667 nm fluorescence (AID 1131); conditions: fibrinogen-A647 binding fluorescence, higher = more signal;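 also: z-score merges 667 nm fluorescence with per-spot signal-to-noise over triplicate slides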
# [5] = target: Follistatin (Homo sapiens) (UniProt P19883); test: follistatin binders on small-molecule microarrays, primary screen, biochemical, small-molecule microarray, 635/667 nm fluorescence (AID 1132); conditions: FST binding, 635 nm fluorescence, higher = more signal
# Follistatin (Homo sapiens), sequence (P19883 whole entry, looked up): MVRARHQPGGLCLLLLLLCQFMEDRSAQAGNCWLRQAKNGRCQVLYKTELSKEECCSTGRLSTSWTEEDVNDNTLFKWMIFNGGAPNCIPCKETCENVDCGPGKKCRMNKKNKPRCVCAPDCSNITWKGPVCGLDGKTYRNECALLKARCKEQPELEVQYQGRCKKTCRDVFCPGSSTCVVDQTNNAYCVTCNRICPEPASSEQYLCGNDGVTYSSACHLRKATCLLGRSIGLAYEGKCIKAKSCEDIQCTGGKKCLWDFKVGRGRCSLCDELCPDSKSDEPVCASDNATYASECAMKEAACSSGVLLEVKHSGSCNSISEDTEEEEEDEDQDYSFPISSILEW
# [6] = target: Fibroblast growth factor 2 (Homo sapiens) (UniProt P09038); test: FGF2 binders on small-molecule microarrays, primary screen, biochemical, small-molecule microarray, 635/667 nm fluorescence (AID 1133); conditions: small-molecule microarray binding, FGF2, fluorescence 635/667; higher = more signal
# Fibroblast growth factor 2 (Homo sapiens), sequence (P09038 whole entry, looked up): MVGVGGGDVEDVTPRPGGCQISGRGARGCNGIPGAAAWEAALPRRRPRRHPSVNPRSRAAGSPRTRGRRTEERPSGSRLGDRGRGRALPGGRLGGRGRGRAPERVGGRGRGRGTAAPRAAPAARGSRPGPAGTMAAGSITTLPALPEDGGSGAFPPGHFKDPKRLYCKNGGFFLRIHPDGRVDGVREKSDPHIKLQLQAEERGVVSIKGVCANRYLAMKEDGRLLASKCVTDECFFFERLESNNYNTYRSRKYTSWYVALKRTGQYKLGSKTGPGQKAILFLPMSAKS
# [7] = mitochondrial membrane potential change in A549 cells, profiling panel, cell-based, JC-1 fluorescence, basal, 24 h, 100 nL (AID 1138); conditions: higher = more signal;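 also: A549 lung adenocarcinoma cells under basal conditions with no added stimulus; test concentration not given here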
# Lefty1 = Lefty1 binders on small-molecule microarrays, primary screen, biochemical, small-molecule microarray, 635/667 nm fluorescence (AID 1139); conditions: small-molecule microarray binding, fluorescence 635/667; higher = more signal
# [8] = test system: wheat germ agglutinin (Triticum aestivum), Alexa647-labelled; test: wheat germ agglutinin binders on compound microarrays, profiling panel, artefact control for SMM control-protein annotation, biochemical, small-molecule microarray, 635/667 nm fluorescence (AID 1140); conditions: WGA-A647 binding, 635 nm fluorescence, higher = more signal;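 also: score merges 667 nm feature emission with signal to noise over triplicate slides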
# [9] = target: Luciferin 4-monooxygenase (Photinus pyralis) (UniProt P08659); test: firefly luciferase enzyme inhibitors, primary screen, biochemical, luminescence, purified enzyme, 2006 set (AID 1141); conditions: SteadyGlo luminescence, 30 min, higher = more signal, called active from +8 up or from −8 down;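 also: cell-free assay with purified firefly luciferase at 100 ng per well in PBS; test concentration not given here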
# Luciferin 4-monooxygenase (Photinus pyralis), sequence (P08659 whole entry, looked up): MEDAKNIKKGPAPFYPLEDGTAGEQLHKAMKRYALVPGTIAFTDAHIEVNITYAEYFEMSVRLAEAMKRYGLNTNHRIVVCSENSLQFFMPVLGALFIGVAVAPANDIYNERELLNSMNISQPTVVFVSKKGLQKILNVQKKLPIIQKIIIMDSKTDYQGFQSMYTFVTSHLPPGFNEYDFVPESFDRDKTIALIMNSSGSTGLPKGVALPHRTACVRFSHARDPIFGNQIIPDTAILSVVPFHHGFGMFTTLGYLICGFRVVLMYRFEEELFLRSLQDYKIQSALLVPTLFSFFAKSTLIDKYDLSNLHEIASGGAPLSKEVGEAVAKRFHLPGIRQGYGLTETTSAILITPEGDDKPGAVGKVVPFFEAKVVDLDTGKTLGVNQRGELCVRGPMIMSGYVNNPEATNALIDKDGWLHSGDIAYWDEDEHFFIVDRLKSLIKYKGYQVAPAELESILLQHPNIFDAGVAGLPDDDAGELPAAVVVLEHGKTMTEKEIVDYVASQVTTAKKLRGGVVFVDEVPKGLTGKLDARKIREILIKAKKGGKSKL
# [10] = test system: Wnt5a (protein binding on small-molecule microarray); test: Wnt5a binders on small-molecule microarray, primary screen, biophysical, 635/667 nm fluorescence (AID 1142); conditions: 635 nm fluorescence, higher = more signal;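 also: fluorescence read at 667 nm with signal to noise per printed feature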
# [11] = cell viability in Huh7 cells, primary screen, cytotoxicity control for HCV replication inhibitor project, CellTiter-Glo luminescence, basal, 48 h (AID 1143); conditions: Huh7 HCV replicon, higher = more signal, called active from +8 up or from −8 down;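 also: Huh7 hepatoma cells carrying a hepatitis C replication reporter with no stimulus; test concentration not given here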
# [12] = P. aeruginosa biofilm formation inhibitors, primary screen, PAO1 strain, BacTiter-Glo luminescence, LB-PBS (AID 1144); conditions: 12 h, higher = more signal
# [13] = CREB reporter modulators without forskolin, primary screen, cell-based, PC12, CRE-LacZ reporter, unstimulated (AID 1145); conditions: no forskolin, luminescence, 4.5 h, higher = more signal, called active from +8 up or from −8 down
# [14] = CREB reporter modulators under forskolin, primary screen, cell-based, PC12, CRE-LacZ reporter, forskolin-stimulated (AID 1146); conditions: luminescence, 4.5 h, higher = more signal, called active from +8 up or from −8 down;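 also: PC12 cells with 6xCRE LacZ reporter stimulated by forskolin 10 µM; beta-galactosidase reporter signal reflecting CREB driven transcription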
# [15] = target: Streptavidin (Streptomyces avidinii) (UniProt P22629); test: streptavidin binders on small-molecule microarray, primary screen, artefact control for SMM compound annotation, biophysical, 635/667 nm fluorescence (AID 1147); conditions: streptavidin binding, higher = more signal;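 also: signal reflects streptavidin binding to arrayed compounds as a control protein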
# Streptavidin (Streptomyces avidinii), sequence (P22629 whole entry, looked up): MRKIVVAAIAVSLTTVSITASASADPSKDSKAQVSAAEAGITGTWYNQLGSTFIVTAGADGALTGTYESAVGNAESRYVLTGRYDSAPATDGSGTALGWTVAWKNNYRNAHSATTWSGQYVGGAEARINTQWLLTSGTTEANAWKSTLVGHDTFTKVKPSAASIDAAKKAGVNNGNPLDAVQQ
# [16] = small-molecule binders of probe aInhba, primary screen, biochemical, small-molecule microarray, 635/667 nm fluorescence (AID 1148); conditions: higher = more signal;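 also: score merges 667nm spot fluorescence with signal-to-noise for antibody binding to printed compounds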
# Torsin-1A (Homo sapiens) [17] = target: Torsin-1A (Homo sapiens) (UniProt O14656); test: torsin A binders from cell lysate, primary screen, small-molecule microarray, wild-type, 635/667 nm (AID 1149); conditions: COS7 hTOR1A-WT lysate, 635 nm fluorescence, higher = more signal
# Torsin-1A (Homo sapiens), sequence (O14656 whole entry, looked up): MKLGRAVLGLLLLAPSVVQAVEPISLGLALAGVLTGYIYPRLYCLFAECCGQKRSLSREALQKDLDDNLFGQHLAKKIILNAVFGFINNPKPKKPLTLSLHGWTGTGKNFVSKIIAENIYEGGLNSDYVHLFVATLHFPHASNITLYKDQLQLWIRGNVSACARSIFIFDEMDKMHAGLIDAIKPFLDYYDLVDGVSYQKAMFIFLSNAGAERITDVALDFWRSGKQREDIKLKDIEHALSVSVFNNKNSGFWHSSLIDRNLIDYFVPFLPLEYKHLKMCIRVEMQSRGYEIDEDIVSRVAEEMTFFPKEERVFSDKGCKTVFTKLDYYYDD
# Torsin-1A (Homo sapiens) [18] = target: Torsin-1A (Homo sapiens) (UniProt O14656); test: small-molecule binders of mutant TOR1A in lysate, primary screen, cell lysate, small-molecule microarray, COS7 lysate, 635/667 nm fluorescence (AID 1150); conditions: COS7 hTOR1A mutant lysate, 635 nm fluorescence, higher = more signal;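 also: score pools 667 nm emission and signal to noise measuring lysate protein binding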
# [19] = test system: Sonic hedgehog protein (Shh); test: small-molecule binders of Shh protein, primary screen, biochemical, small-molecule microarray, 635/667 nm fluorescence (AID 1151); conditions: small-molecule microarray binding, 635 nm fluorescence; higher = more signal;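 also: Shh protein binding to compounds spotted on small-molecule microarray slides; score combines spot fluorescence intensity with signal-to-noise across triplicate slides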
Compound,composite z-score [1],composite z-score [2],composite z-score [3],composite z-score [4],composite z-score [5],composite z-score [6],z-score [7],composite z-score (Lefty1),composite z-score [8],z-score [9],composite z-score [10],z-score [11],z-score [12],z-score [13],z-score [14],composite z-score [15],composite z-score [16],composite z-score (Torsin-1A (Homo sapiens) [17]),composite z-score (Torsin-1A (Homo sapiens) [18]),composite z-score [19]
C=CC[C@]1(C(=O)O)COC(c2ccc(OCCCO)cc2)=N1,1.53,0.205,-0.0931,0.219,0.372,-0.105,0.0454,0.378,0.342,-0.497 (inactive),-0.0405,0.543 (inactive),-0.852 (inactive),1.46 (inactive),0.123 (inactive),-0.447,-0.103,-0.0985,0.338,0.0518
CCOC(=O)C[C@H]1[C@H](OC(=O)c2cc3ccccc3oc2=O)[C@@H](NC(=O)c2ccc(-c3ccccc3)cc2)c2cc(OCCCO)ccc2N1C(=O)c1ccc2ccccc2n1,1.04,1.15,0.553,0.458,1.11,0.485,-0.408,0.964,0.543,0.778 (inactive),0.355,-0.168 (inactive),-1.1 (inactive),1.03 (inactive),0.644 (inactive),0.207,0.166,0.626,0.572,1.84
COC(=O)[C@@]1(Cc2ccc(OC)cc2)[C@H]2c3cc(C(=O)N4CCCC4)n(Cc4c(-c5ccccc5)noc4C)c3C[C@H]2CN1C(=O)c1ccccc1,1.45,1.27,0.372,0.695,0.699,-0.298,-0.608,0.0669,0.539,2.05 (inactive),1.01,-3.29 (inactive),-0.452 (inactive),-0.185 (inactive),-0.531 (inactive),0.945,0.659,1.27,0.776,-0.314
CN1C(=O)C2C=CC(C(O)c3ccccn3)N(N(c3ccccc3)c3ccccc3)C2C1=O (stereo not given),0.375,0.669,0.0673,0.66,0.82,0.397,0.613,0.0714,0.747,-0.009 (inactive),0.485,0.346 (inactive),-1.26 (inactive),0.0569 (inactive),-0.164 (inactive),-0.0902,0.167,0.678,0.291,0.424
O=C(NCc1ccccc1)[C@@H]1c2ccccc2C(=O)N(Cc2ccccc2C(F)(F)F)[C@H]1c1ccc(CO)cc1,-0.782,0.334,0.0179,-0.709,0.592,-0.133,1.86,-0.324,0.32,-0.745 (inactive),-0.405,-1.55 (inactive),0.714 (inactive),0.324 (inactive),-0.0897 (inactive),-0.752,-0.201,-1.55,0.0481,-0.687
O=C1O[C@H](c2ccccc2)[C@H](c2ccccc2)N2[C@H]1[C@@H](C(=O)Nc1nc3ccccc3s1)[C@]1(C(=O)Nc3ccccc31)[C@H]2c1ccc(OCCO)cc1,1.55,1.19,0.522,1.01,1.45,1.18,-2.15,1.2,-0.0258,-4.2 (inactive),0.433,-2.91 (inactive),-0.538 (inactive),-0.0515 (inactive),-0.124 (inactive),0.534,-0.113,0.927,1.2,1.5
COc1ccc(CCN2C(=O)[C@@]3(Cc4ccccc42)c2ccccc2C(=O)N(Cc2ccccc2OC)[C@H]3c2ccc(CO)cc2)cc1,-0.983,-1.04,-0.149,-1.45,-1.19,-0.832,0.132,-1.55,-0.176,-0.377 (inactive),-0.166,-4.54 (inactive),0.0431 (inactive),0.649 (inactive),-0.341 (inactive),-0.491,-0.126,-0.194,-0.933,-0.384
[N-]=[N+]=NCc1ccccc1C[C@@]1(C(=O)NCc2ccccc2)N=C(c2ccc(OCCCO)cc2)O[C@@H]1c1ccccc1N=[N+]=[N-],1.64,1.18,0.0861,0.948,0.557,-0.58,1.12,-0.324,1.15,-6.99 (inactive),0.122,-3.96 (inactive),0.0507 (inactive),1.05 (inactive),-0.639 (inactive),1.2,-0.003,0.0959,0.461,-1.08
COC(=O)c1nc2oc1CC[C@@H](CO)NC(=O)N(C)Cc1cnnn1C[C@H](Cc1ccccc1)NC2=O,-0.0727,-0.405,-0.302,0.779,-0.701,-0.403,0.9,-0.281,1.03,0.782 (inactive),-0.202,-0.0922 (inactive),-1.19 (inactive),0.484 (inactive),-0.826 (inactive),-0.65,-0.268,-0.182,-0.533,0.272
O=C1OCC=C[C@H]2OC34C=CCN(c5ccc(Cl)cc5)C(=O)[C@H]3N(CCO)C(=O)[C@@H]4[C@@H]12 (stereo not given in full),0.745,-0.658,-0.588,-1.36,-1.12,-1.06,0.805,-0.78,-0.729,-0.386 (inactive),-0.649,0.168 (inactive),3.17 (inactive),0.601 (inactive),-0.663 (inactive),-1.02,-0.26,-0.846,-1.84,-0.889
